Screens (PubChem)
IL-1B inflam inh: inhibitors of inflammasome signaling (IL-1 beta secretion); THP-1 LPS/ATP IL-1B secretion, AlphaLISA, 16 h; stronger effect = lower value; activity change, % at 57.5 µM; actives 4.7% (n = 360,000); AID 743279; in the data active means activity change below about -50%; inconclusive means mostly about -30% to -49%
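THP-1 cells pretreated 1 hr with compounds (up to 57.5 uM final), then stimulated with LPS (250 ng/mL final) plus ATP (1.25 mM final); secreted IL-1B measured by AlphaLISA after 16 hr, decreased signal indicating inhibition.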
HT1080 IDH1KD tx: HT-1080 IDH1 knockdown cell toxicity (counter line); HT-1080 IDH1 knockdown viability, ATP luminescence, 48 h; Potency, µM (top dose mostly 46.1 µM), for the others: top-dose activity, negative = toxicity, usual class: cytotoxic; actives 2% (n = 360,000);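 further: potency means the concentration at half of the fitted maximal effect; 0% = DMSO wells and -100% = cell-free medium wells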
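Knockdown cells (IDH1KD HT-1080) received compounds 2 h after plating at 750 cells/well and were kept 48 h at 37 °C in 5% FBS RPMI. A CellTiter-Glo luminescence read gave % activity for curve fitting.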
TDP1 cell noCPT: qHTS for Inhibitors of human tyrosyl-DNA phosphodiesterase 1 (TDP1): qHTS in cells in absence of CPT. DT40 Tdp1-/- hTDP1 cells, no CPT, ATP luminescence, 48 h. AID 686978, 2013. Potency, µM (series often up to 46.2 µM), inactives show at the top dose activity change, negative = growth inhibition, actives largely listed as inhibitors. actives 15% (n = 420,000); further: potency means the concentration at half of the fitted maximal effect; nearly all actives have a fitted effect of over 55% in size
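Seeded 400 DT40-hTDP1 cells/well (vehicle DMSO, no 20 nM CPT); pinned compounds; ≥48 hr at 37 °C; CellTiter-Glo luminescence as viability measure.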
TDP1 cell CPT: growth inhibition of DT40 Tdp1-/-;hTDP1 cells with camptothecin (screen for TDP1 inhibitors). actives 12% (n = 420,000). Potency, µM (doses to about 46.2 µM), for the others: at the highest dose activity change, negative = growth inhibition, usual class: inhibitors. chicken DT40 Tdp1-/-;hTDP1 cells + 20 nM CPT, ATP luminescence, 48 h. AID 686979; further: potency means the concentration at half of the fitted maximal effect; nearly all actives have a fitted effect of over 55% in size
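Chicken DT40 Tdp1-/- cells stably complemented with human TDP1 were seeded at 400 cells/well in medium containing 20 nM camptothecin, exposed to pin-transferred compounds, and grown at 37 °C for at least 48 hr. Viability was read as ATP luminescence.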
HT1080NT lethal: kills 2HG-producing HT-1080-NT fibrosarcoma cells; HT-1080-NT fibrosarcoma viability, CellTiter-Glo ATP luminescence, 48 h; Potency, µM (series often up to 46.1 µM), for the others: top-dose activity, negative = less viability, hits mostly cytotoxic; actives 1.6% (n = 360,000); AID 686970;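 further: NT is the 2HG producing partner of a matched IDH1 knockdown line; potency means the concentration at half of the fitted maximal effect; 0% = DMSO-treated cells and -100% = media-only wells without cells; nearly all actives have a fitted effect of over 55% in size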
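Viability by CellTiter-Glo luminescence after 48 h compound exposure at 37C of HT-1080-NT cells (750/well, RPMI, 5% FBS). % activity scaled between DMSO wells and medium-only wells, then curve-fitted and categorized by curve class.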
ALOX12 inh: blocks human arachidonate 12S-lipoxygenase. P18054. AID 1671190. actives 1.1% (n = 580,000). purified 12hLO, xylenol orange hydroperoxide absorbance. Potency, µM (series often up to 108 µM), without a hit: top-dose activity change, negative = inhibition, usual class: inhibitors; further: potency means the concentration at half of the fitted maximal effect
Target sequence (P18054 whole entry, looked up): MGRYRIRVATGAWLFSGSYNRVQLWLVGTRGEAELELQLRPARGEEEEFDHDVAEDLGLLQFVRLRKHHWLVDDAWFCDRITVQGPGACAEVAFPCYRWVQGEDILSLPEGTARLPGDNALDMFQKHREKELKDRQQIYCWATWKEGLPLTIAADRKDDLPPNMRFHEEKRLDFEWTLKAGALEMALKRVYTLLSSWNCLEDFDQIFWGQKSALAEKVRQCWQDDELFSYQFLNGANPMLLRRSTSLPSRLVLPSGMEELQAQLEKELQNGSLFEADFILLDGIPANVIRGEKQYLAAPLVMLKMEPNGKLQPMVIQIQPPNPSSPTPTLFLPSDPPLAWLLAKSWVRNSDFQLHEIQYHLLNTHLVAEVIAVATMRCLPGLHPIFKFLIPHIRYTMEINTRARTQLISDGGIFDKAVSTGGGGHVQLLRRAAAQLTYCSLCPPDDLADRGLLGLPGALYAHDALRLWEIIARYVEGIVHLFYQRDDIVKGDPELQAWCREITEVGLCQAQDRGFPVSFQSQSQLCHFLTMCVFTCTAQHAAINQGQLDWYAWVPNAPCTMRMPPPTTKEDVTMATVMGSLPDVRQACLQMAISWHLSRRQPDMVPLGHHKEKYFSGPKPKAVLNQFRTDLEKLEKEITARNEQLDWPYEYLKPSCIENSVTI
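Purified human 12hLO (150 nM final) in 25 mM Hepes, 0.01% Triton X-100, pH 7.0 was preincubated 15 min at room temperature with compound. Then 40 uM arachidonic acid was added, 30 min. Hydroperoxide was read by Fe-XO absorbance ratio 573/405 nm.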
* hit, by the source's call; i = inactive; ? = inconclusive; . = no result given; [ ] = dose if it differs, or a comment. Only a selection was taken, and hits are over-represented in it overall. Unless noted, the call rests on the fitted dose curve; in most records, active means well fitted curve in the direction sought with a large enough effect; inconclusive means small, poorly fitted or top-dose-only effect, or another doubt; inactive means no such curve, though single readings can be large; an effect the other way counts as inactive or inconclusive. Unless noted, on the % scale 0 is the no-effect control and ±100 the full control effect.

SMILES | IL-1B inflam inh | HT1080 IDH1KD tx | TDP1 cell noCPT | TDP1 cell CPT | HT1080NT lethal | ALOX12 inh
CN(Cc1ccc(F)cc1)C(=O)c1cc(-c2ccncc2)nc2ccccc12 | . | . | . | . | . | 23.9%
COc1ccc(OC)c(NC(=O)CN2C(=O)CCc3cc(S(=O)(=O)N4CCCCC4)ccc32)c1 | . | . | ? | 25.9µM* | . | -2.8%
Oc1ccc(/C=N/Nc2cc(N3CCCC3)nc(N3CCCC3)n2)cc1O | 37.2 | -4.8% | 20.6µM* | 18.4µM* | -0.6% | ?
COc1ccc(OC)c(CCNC(=O)c2ccc3c(c2)c(C)c(C)n3Cc2ccccc2)c1 | . | . | ? | 16.4µM* | . | -27.2%
Nc1[nH]c(C(=O)c2ccccc2)c(-c2ccccc2Br)c1C(=O)NCCc1c[nH]c2ccccc12 | ? | ? | 20.6µM* | 16.4µM* | ? | -6.6%
FC(F)(F)c1ccc(/C=N/NC(=S)NC2CCCCC2)cc1 | 1.9 | -25.6% | 5.8µM* | ? | -18.8% | -8.7%
COc1ccc(CNC(=O)c2ccc(CNC(=O)OC(C)(C)C)cc2)cc1 | . | . | . | . | . | -35.8%
O=C(O)C1CCCN(S(=O)(=O)c2cccs2)C1 (stereo unspecified) | -0.9 | 12.1% | -0.6% | 2.6% | 2.2% | 8.8%
COc1ccc(Cl)cc1NC(=O)C(C)N1CCN(c2ccccn2)CC1 (stereo unspecified) | -4.5 | 0.0% | 18.4µM* | ? | -21.2% | -3.3%
Fc1ccc(/C=N\Nc2cccc(F)c2)cc1 | -6.4 | 4.9% | -8.3% | -16.4% | 3.0% | 14.0%
CCc1cc2cc(C(=O)N3CCN(c4ccccc4)CC3)sc2s1 | 12.4 | 9.7% | ? | -14.0% | 10.1% | 6.3%
COc1cccc(NC(=S)NC(C)c2ccc(OC)c(OC)c2)c1 (stereo unspecified) | 0.0 | -9.0% | -16.5% | -7.0% | -3.3% | -16.4%
Cc1nnc(Sc2cc(C(=O)NC3CC3)c3ccccc3n2)s1 | -6.5 | 6.4% | 7.31µM* | ? | 11.4% | 7.0%
COc1ccccc1C(=O)NC1CCN(C(=O)Nc2ccc(F)cc2)CC1 | 8.0 | 6.8% | 1.1% | -2.6% | 21.4% | -8.5%
CC(C)(C)C(=O)Nc1ccc2nc(SCc3ccccc3)sc2c1 | . | . | 20.6µM* | ? | . | -14.4%
CN(CC(=O)Nc1ccc(F)cc1)C(=O)c1cc(-c2ccco2)nc2ccccc12 | -13.7 | -19.1% | ? | -5.8% | -8.7% | 14.1µM*
COc1cc(OC)cc(C(=O)Nc2c(NCc3ccccc3)c3ccccc3oc2=O)c1 | . | . | . | . | . | 41.2%
c1ccc2c(CN3CCSCC3)cccc2c1 | -7.3 | -1.4% | -25.0% | -27.7% | 2.4% | ?
Cc1cccc(NC(=O)c2cc(-c3ccc(C)s3)nc3ccccc23)n1 | -8.8 | ? | 13µM* | 18.4µM* | ? | ?
COc1ccc(OC)c(NC(=O)C2(C)CCN2Cc2ccc(SC)cc2)c1 (stereo unspecified) | -6.0 | -9.2% | -29.8% | 6.9% | 3.4% | 2.5%
Cc1cccc(C)c1OCCn1c(C2CC(=O)N(c3cccc(Cl)c3)C2)nc2ccccc21 (stereo unspecified) | . | . | 13µM* | 16.4µM* | . | -19.3%
COCCNC(=O)c1c(OCC2CC2)cc(=O)n2c1CCOCC2 | . | . | . | . | . | 38.1%
O=S(=O)(c1ccc(NC(=S)NCCC(c2ccccc2)c2ccccc2)cc1)N1CCOCC1 | -15.5 | ? | 23.1µM* | 20.6µM* | -27.0% | 44.7µM*
COc1ccccc1CNc1ccccc1C(=O)O | . | . | . | . | . | 0.1%
O=C(COc1ccccc1F)NCC(c1ccc(F)cc1)N1CCOCC1 (stereo unspecified) | 0.0 | 3.3% | -21.9% | -18.8% | 3.1% | -0.7%
SMILES | IL-1B inflam inh | HT1080 IDH1KD tx | TDP1 cell noCPT | TDP1 cell CPT | HT1080NT lethal | ALOX12 inh
Cc1nc(SCc2ccccc2)[nH]c(=O)c1CCC(=O)N1CCN(C(=O)C2CC2)CC1 | . | . | . | . | . | 4.3%
COCCN1Cc2ccc(NCc3ccccc3)nc2C(C)(C(=O)Nc2ccn(C)n2)C1 (stereo unspecified) | . | . | . | . | . | 8.8%[176 µM]
OC(COc1ccccc1)Cn1c2ccccc2c2ccccc21 (stereo unspecified) | 0.0 | ? | ? | ? | ? | -20.5%
CC(=O)Nc1cc(C(=O)NCCSC2CCCC2)ccc1C | . | . | . | . | . | 0.7%
COCCOCC(=O)NCC12CCCC=C1NC(=O)CC2 (stereo unspecified) | . | . | . | . | . | 33.2%
O=C(NCCCn1cccn1)C1Cn2cccc2C(=O)N1Cc1ccccc1 (stereo unspecified) | . | . | . | . | . | 4.8%
CCCCCCCCOC(=O)C1=C(C)Nc2nnnn2C1c1cccs1 (stereo unspecified) | 30.1 | ? | 16.4µM* | 16.4µM* | ? | ?
COc1cccc(C2CC(c3cccc(NS(C)(=O)=O)c3)=NN2C(=O)c2ccccc2)c1OC (stereo unspecified) | -1.6 | -3.9% | 20.6µM* | 23.1µM* | 0.9% | -26.2%
c1ccc(CCSc2ncnc3nc[nH]c23)cc1 | 42.0 | -15.2% | 8.2µM* | 16.4µM* | -5.3% | -1.1%
O=C1C(Cl)=C(NCCN2CCOCC2)C(=O)c2ccccc21 | -95.8* | 18.4µM* | 16.4µM* | ? | ? | ?
CCCCN1CC(Br)C(=O)NC1=O (stereo unspecified) | -10.0 | 9.9% | 18.4µM* | 14.6µM* | 11.6% | -12.4%
CC(C)c1c(C(=O)N(C)Cc2cccc3ncccc23)cnn1-c1nccc(-c2ccco2)n1 | . | . | 14.6µM* | -9.1%[9.04 µM] | . | -4.8%
COc1cc(OC)c2cc(-c3ccncc3)cnc2c1 | . | . | 26.6µM* | 23.7µM* | . | ?
CCN(CC)S(=O)(=O)c1cccc(C(=O)N/N=C/c2ccc(O)c(O)c2O)c1 | 34.5 | ? | 16.4µM* | 14.6µM* | ? | ?
CCC(C(=O)NC1CCCC1)n1c(C2CC2)nc2ccccc21 (stereo unspecified) | 19.8 | 1.5% | -29.9% | -23.8% | 11.3% | -15.4%
Cc1cc(C(C)(C)C)oc1C(=O)N(CC(=O)NC1CCCC1)c1ccc(F)cc1 | -24.5 | ? | 16.4µM* | ? | ? | -15.4%
Cc1ccc(Cn2nc(C)c3cc(C(=O)N4CCN(CC(=O)N5CCCC5)CC4)sc32)cc1 | . | . | . | . | . | -6.0%
CN(Cc1ccccc1)c1cc2c(c3c1ccn3C)C1CCC2O1 (stereo unspecified) | -2.4 | ? | 18.4µM* | ? | -26.6% | ?
c1ccc(Nc2nc3ccccc3n3cnnc23)cc1 | 34.0 | 2.7% | -24.6% | -25.8% | 4.0% | -10.7%
O=C(CCc1ccccc1)NC1CCN(c2nnc3ccccn23)CC1 | . | . | . | . | . | 81.7%
